Measured values as given in the supplement of paper PMC10338343.
± gives the standard deviation.

test system: MILI (PIWIL2) piRISC loaded with L1MC piRNA (26 nt); experiment: pre-steady-state target cleavage rate (min^-1); guide: L1MC piRNA 5'p-UAACUAAAUACUAUGCAAGCUGUAGG; MIWI and MILI are mouse PIWI proteins and EfPiwi is from a freshwater sponge; tags in brackets are library labels; higher = faster piRNA-guided slicing of the target; settings: auxiliary factor: 500 nM mouse GTSF1
Method in brief: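 With or without 500 nM GTSF1 partner protein, 1 nM active affinity-purified piRISC carrying one synthetic guide was mixed with 0.1 nM transcribed, DNA-blocked target RNA library in HEPES–potassium acetate buffer at 33 °C for 0–8 or 0–960 min. Uncleaved targets were sequenced and normalised to depth and to weakly complementary targets, three trials were pooled, and k3 was capped at 0.0001 min^-1. The pre-steady-state cleavage rate came from a burst-and-steady-state fit.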

Sequence | pre-steady-state target cleavage rate
UCCUGGUACAGCUUGCAUAGUAAUAAGUUA | 0.204 ± 0.033
UCCUGGUACUGCUUGCAUAGUAUUUAGUAA | 0.0986 ± 0.018
UCCUGGAACAGCUUGCAUAGUAUUUUCAAA | 0.0774 ± 0.018
UCCUCCUACAGCUUGCAAAGUAUUAAGUUA | 0.0872 ± 0.014
UCCUCCUACACCUUGCAUAGUAUUUAGAAA | 0.226 ± 0.05
UCCUGCUACAGCUUGCAUAGUUUUUUCAAA | 0.0433 ± 0.014
UCCUGGAUGAGCUUGCAUAGUAUUUAGUCUA | 0.0419 ± 0.013
UCCUGCUACAGCUUGCAUAUGUAUUUAGUUA | 0.0123 ± 0.0069
UCCUCCUACAGCUUGCAUAGUAUUUUCAUA | 0.091 ± 0.02
UCCUGCUUGAGCUUGCAUAGUAUUUUCAAA | 0.0372 ± 0.013
UCCUGGAUGUCCUUGCAUAGUAUUUAGUCUA | 0.0325 ± 0.01
UCCUGCUACAGCUUGCACUAGUAUUUAGUUA | 0.0609 ± 0.015
UCCUGGAUGAGCUUGCAUAGUAAUUAGUAA | 0.219 ± 0.042
UCCUGCUACAGCUAGCAUAGUAUUUUGUUA | 0.244 ± 0.031
UCCUGGAUCAGCUUGCAUAGUAUUAAGAUA | 0.0716 ± 0.025
UCCUCCUACAGCUUGCAUAGAAUUUUGUUA | 0.0525 ± 0.013
UCCUCCUACAGCUUGCACUAGUAUUUAGUUA | 0.0877 ± 0.019
UCCUCCUACAGCUUGCAUAGUUUUUACUUA | 0.036 ± 0.0086
UCCUCCUACUGCUUGCAUAGUAUUUACAAA | 0.0424 ± 0.011
UCCUGGAACAGCUUGCAUACUAAUUAGUUA | 0.0355 ± 0.0087

Sequence | pre-steady-state target cleavage rate
UCCUCCUACAGCUUGCAUAGUAUAAUGUAA | 0.046 ± 0.014
UCCUCCUAGUGCUUGCAUAGUAUUUAGAAA | 0.0113 ± 0.0046
UCCUGGAUCAGCUUGCAUAGGAUUUAGUUA | 0.0049 ± 0.0037
UCCUGGUACAGCAUGCAUAGUAUUUAGAAA | 0.0581 ± 0.015
UCCUCCUACAGCUUGCUUAGUAUUUUCAAA | 0.0605 ± 0.014
UCCUGCUACAGCUUGCAUUAGUAUUUAGUUA | 0.017 ± 0.007
UCCUGCUACAGCAUCCAUAGUAUUUAGUUA | 0.195 ± 0.047
UCCUCCUACAGCUUGCAAUAGUAUUUAGUUA | 0.0415 ± 0.01
UCCUGCUACAGCUUGCAAAGUUUUUAGUUA | 0.0201 ± 0.0069
UCCUGGAACAGCUUGCAUAGUAAAAAGUUA | 0.0663 ± 0.018
UCCUGCUACAGCUUGCAUUGUAUUUAGAAA | 0.111 ± 0.03
UCCUCCUACAGCUAGCAUAGUAUUUUGUUA | 0.151 ± 0.019
UCCUCCUACAGCUUGCAUAGUAUAAAGUAA | 0.0819 ± 0.019
UCCUGGUACACCUUGCAUAGUAUUAAGUUA | 0.218 ± 0.066
UCCUGCUACAGCUUGCAAAGUAUAUAGUUA | 0.0886 ± 0.016
UCCUGGAAGAGCUUGCAUAGAAUUUAGUUA | 0.0498 ± 0.011
UCCUCCUACAGCUAGCAUAGUAUUUAGAAA | 0.113 ± 0.021
UCCUGGAUGAGCUUCCAUAGUAUUUAGUUA | 0.0222 ± 0.011
UCCUCCUACACCUUGCAUAGUAUUUACAAA | 0.127 ± 0.032
UCCUGGAACAGCUUGCAUAGUUUUUAGAUA | 0.0168 ± 0.0068
